According to PubChem BioAssay (NCI):
Compounds without any hit were thinned out: in the full panel of roughly 83,000, 20% have a hit.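 Activity criterion: percent growth below 10, measured after cells in 96-well plates were exposed to a single compound concentration for 48 hours.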 Active and inactive are the calls of the source.

Assays:
Assay in all cases: NCI-60 one-dose screen, 48 h (100 = growth as untreated, 0 = no growth, -100 = all killed)
Conditions in all cases: 10 µM unless noted
HCT-15 colon = tested on: HCT-15 colon
HT29 colon = tested on: HT29 colon
SNB-75 CNS = tested on: SNB-75 CNS
SNB-19 CNS = tested on: SNB-19 CNS
U251 CNS = tested on: U251 CNS
PC-3 prostate = tested on: PC-3 prostate
SK-MEL-5 melanoma = tested on: SK-MEL-5 melanoma
UACC-62 melanoma = tested on: UACC-62 melanoma
LOX IMVI melanoma = tested on: LOX IMVI melanoma
SK-MEL-28 melanoma = tested on: SK-MEL-28 melanoma

Measured: growth

COc1cc(/C=C2\CCCC3=C2NC(C)=NC3c2cc(OC)c(OC)c(OC)c2)cc(OC)c1OC (stereo not given)
active: HCT-15 colon 4.23% | HT29 colon 7.9% | U251 CNS 9.77% | UACC-62 melanoma 9.03% | LOX IMVI melanoma -41.2%
inactive: SNB-75 CNS 21.9% | SNB-19 CNS 61.2% | PC-3 prostate 42.7% | SK-MEL-5 melanoma 19.1% | SK-MEL-28 melanoma 31.9%

O=S(=O)(NCCCNc1cc(-c2cn(-c3ccccc3)nc2-c2cccc(O)c2)ccn1)c1cccc2ccccc12
active: HCT-15 colon 1.39% | HT29 colon -9.29% | SK-MEL-28 melanoma 4.71%
inactive: SNB-75 CNS 28.1% | SNB-19 CNS 64.2% | U251 CNS 35.2% | PC-3 prostate 18.5% | SK-MEL-5 melanoma 14.2% | UACC-62 melanoma 34.5% | LOX IMVI melanoma 10.3%

COc1ccc(Cn2c(SC)nc(=O)n(Cc3ccc(Cl)cc3)c2=O)cc1
inactive: HCT-15 colon 98.5% | HT29 colon 121% | SNB-75 CNS 80.7% | SNB-19 CNS 97% | U251 CNS 93.2% | PC-3 prostate 90.1% | SK-MEL-5 melanoma 107% | UACC-62 melanoma 87.7% | LOX IMVI melanoma 87.5% | SK-MEL-28 melanoma 102%

Cc1cc(Nc2nc(C(=O)Nc3ccccc3)nc3ccccc23)n[nH]1
inactive: HCT-15 colon 29.5% | HT29 colon 84.7% | SNB-19 CNS 97.3% | U251 CNS 72.5% | PC-3 prostate 51.2% | SK-MEL-5 melanoma 59.2% | UACC-62 melanoma 59.9% | LOX IMVI melanoma 54% | SK-MEL-28 melanoma 69.5%
active: SNB-75 CNS -0.848%

Cc1cc(C)c(S(=O)(=O)N2CCN(c3cc4c(cc3F)c(=O)c(C(=O)O)cn4C3CC3)CC2)c(C)c1
inactive: HCT-15 colon 55.1% | HT29 colon 28.3% | SNB-75 CNS 36.6% | SNB-19 CNS 66.3% | U251 CNS 19.7% | PC-3 prostate 67.9% | SK-MEL-5 melanoma 54.9% | UACC-62 melanoma 76.6% | LOX IMVI melanoma 29.6% | SK-MEL-28 melanoma 69.1%

COc1ccc(C(=O)/C=C/c2cccc([N+](=O)[O-])c2)c(OC)c1
inactive: SNB-75 CNS 35.2% | SNB-19 CNS 17% | PC-3 prostate 33.3% | SK-MEL-5 melanoma 41.4% | UACC-62 melanoma 31.5% | SK-MEL-28 melanoma 69.4%
active: HCT-15 colon -47.2% | HT29 colon -3.14% | U251 CNS -16.2% | LOX IMVI melanoma -73.3%

Cc1cc(Cl)ccc1OC(C)C(=O)Nc1nnc(C2CC2)s1 (stereo not given)
inactive: HCT-15 colon 119% | HT29 colon 66.4% | SNB-75 CNS 104% | SNB-19 CNS 95.6% | U251 CNS 101% | PC-3 prostate 99.2% | SK-MEL-5 melanoma 74% | UACC-62 melanoma 85.5% | LOX IMVI melanoma 95.4% | SK-MEL-28 melanoma 120%

CCN(CC)c1cc(/C=C/c2ccc(OC)c(OC)c2)nc2cc(F)c(F)cc12
inactive: HCT-15 colon 80.1% | HT29 colon 103% | PC-3 prostate 65.6% | SK-MEL-5 melanoma 93.3% | UACC-62 melanoma 10.4% | LOX IMVI melanoma 25.9% | SK-MEL-28 melanoma 98.2%
active: SNB-75 CNS -68.5% | SNB-19 CNS -33.1% | U251 CNS -62.3%

COc1ccc(-c2nnc(COc3ccc(NS(=O)(=O)c4ccc(OC)cc4)cc3F)o2)cc1
inactive: HCT-15 colon 85.1% | HT29 colon 91.1% | SNB-75 CNS 77.4% | SNB-19 CNS 84% | U251 CNS 82.2% | PC-3 prostate 56.3% | SK-MEL-5 melanoma 43.9% | UACC-62 melanoma 64.8% | LOX IMVI melanoma 86.3% | SK-MEL-28 melanoma 97%

Cc1ccccc1C(=O)c1ccccc1C(=O)O
inactive: HCT-15 colon 107% | HT29 colon 111% | SNB-75 CNS 84.8% | SNB-19 CNS 111% | U251 CNS 104% | PC-3 prostate 96.8% | SK-MEL-5 melanoma 104% | UACC-62 melanoma 104% | LOX IMVI melanoma 95.9% | SK-MEL-28 melanoma 109%

Cc1cc2c(c(=O)o1)C(c1ccc(OC(=O)N3CCOCC3)cc1)C(C#N)=C(N)O2 (stereo not given)
inactive: HCT-15 colon 101% | HT29 colon 104% | SNB-75 CNS 95.6% | SNB-19 CNS 101% | U251 CNS 100% | PC-3 prostate 103% | SK-MEL-5 melanoma 103% | UACC-62 melanoma 108% | LOX IMVI melanoma 96.4% | SK-MEL-28 melanoma 110%

COc1ccc(C2SCC(=O)N2NC(=O)c2ccc(NC(=O)c3ccccn3)cc2)cc1OC (stereo not given)
inactive: HCT-15 colon 107% | HT29 colon 97.8% | SNB-75 CNS 84.3% | SNB-19 CNS 95.5% | U251 CNS 94.2% | PC-3 prostate 95.3% | SK-MEL-5 melanoma 102% | UACC-62 melanoma 91.5% | LOX IMVI melanoma 99.5% | SK-MEL-28 melanoma 104%

CCCCCCCCCCn1cc[n+](C)c1
inactive: HCT-15 colon 82% | HT29 colon 12.3% | SNB-19 CNS 45.5% | U251 CNS 21.7% | UACC-62 melanoma 31.1% | LOX IMVI melanoma 23.9% | SK-MEL-28 melanoma 34.9%
active: SNB-75 CNS -10.6% | PC-3 prostate 6.6% | SK-MEL-5 melanoma -33.1%

COc1ccc(/C=C/C(=O)c2ccc(B(O)O)cc2)cc1O
inactive: HCT-15 colon 31.2% | HT29 colon 64.6% | SNB-75 CNS 72.6% | SNB-19 CNS 89.2% | U251 CNS 80.7% | PC-3 prostate 74.1% | SK-MEL-5 melanoma 93% | UACC-62 melanoma 76.9% | LOX IMVI melanoma 57.7% | SK-MEL-28 melanoma 90.3%
